Assay results reported in PubChem BioAssay.
The source made the active and inactive calls.

Legend:
[1] = E. coli DRC41 culture turbidity changes, primary screen, E. coli filamentation inducer project, strain DRC41, OD650, 48 h (AID 1152);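 note: E. coli MC1000 strain DRC41 lacking acrAB efflux pump and sulA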; conditions: E. coli DRC41 (acrAB sulA), higher = more signal, called active from +8 up or from −8 down
[2] = small-molecule binders of probe aLefty1, primary screen, biochemical, small-molecule microarray, 635/667 nm fluorescence (AID 1153); conditions: higher = more signal;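 note: score merges spot fluorescence with signal-to-noise ratio from the scanned slide images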
[3] = PSAC antagonists in infected red cells, primary screen, cell-based, P. falciparum Indochina, OD700, 1 h (AID 1154); conditions: P. falciparum Indochina infected RBC osmotic lysis, higher = more signal, called active from +8 up or from −8 down
[4] = PSAC antagonists in infected red cells, primary screen, cell-based, P. falciparum Indochina, OD700, 2 h (AID 1155);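 note: lysis reports solute entry through the parasite surface anion channel PSAC; channel blockers reduce lysis of infected cells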; conditions: P. falciparum Indochina infected erythrocytes, osmotic lysis OD700; higher = more signal, called active from +8 up or from −8 down
[5] = osmotic lysis modulators in infected erythrocytes, primary screen, PSAC antagonist project, cell-based, P. falciparum Indochina, OD700, 3 h (AID 1156); conditions: higher = more signal, called active from +8 up or from −8 down
[6] = PSAC antagonists in infected red cells, primary screen, cell-based, P. falciparum Indochina, OD700, 18 h (AID 1157); conditions: P. falciparum Indochina infected erythrocytes, osmotic lysis OD700, 18 h; higher = more signal, called active from +8 up or from −8 down
[7] = modulators of S6 phosphorylation in cells, primary screen, cell-based, A549, cytoblot, luminescence, serum-stimulated (AID 1158); conditions: A549 phospho-S6 cytoblot, 5 h, higher = more signal;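 note: serum-stimulated A549 lung adenocarcinoma cells; signal is phosphorylated S6 detected by cytoblot immunostaining with HRP secondary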
[8] = molecular target: NADPH oxidase 2 (Homo sapiens) (UniProt P04839); assay: NOX2-dependent H2O2 signal modulators, primary screen, NOX inhibitor project, cell-based, HEK293-NOX2, PMA-stimulated, Amplex Red fluorescence (AID 1159); conditions: 45 min, higher = more signal, called active from +8 up or from −8 down; note: test concentration not given here
Sequence of NADPH oxidase 2 (Homo sapiens) (P04839 whole entry, looked up): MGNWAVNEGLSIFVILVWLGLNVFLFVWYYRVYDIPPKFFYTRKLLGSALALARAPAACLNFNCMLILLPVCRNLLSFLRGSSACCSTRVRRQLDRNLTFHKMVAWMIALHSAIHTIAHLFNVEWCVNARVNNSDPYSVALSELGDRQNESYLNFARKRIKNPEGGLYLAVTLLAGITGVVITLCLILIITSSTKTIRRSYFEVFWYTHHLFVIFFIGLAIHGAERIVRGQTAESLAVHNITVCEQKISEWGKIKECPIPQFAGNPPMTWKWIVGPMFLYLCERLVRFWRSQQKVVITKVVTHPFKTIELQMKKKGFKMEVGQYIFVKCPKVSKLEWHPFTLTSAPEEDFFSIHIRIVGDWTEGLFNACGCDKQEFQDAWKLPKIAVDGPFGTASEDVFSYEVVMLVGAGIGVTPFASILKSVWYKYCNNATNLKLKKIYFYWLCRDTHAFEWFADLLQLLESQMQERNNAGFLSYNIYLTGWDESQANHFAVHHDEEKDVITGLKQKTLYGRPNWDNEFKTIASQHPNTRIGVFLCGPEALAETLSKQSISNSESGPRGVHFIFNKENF

[9] = molecular target: NADPH oxidase 4 (Homo sapiens) (UniProt Q9NPH5); assay: NOX4-dependent H2O2 signal modulators, primary screen, NOX inhibitor project, cell-based, HEK293-NOX4, tetracycline-induced, Amplex Red fluorescence (AID 1160); conditions: 45 min, higher = more signal, called active from +8 up or from −8 down
Sequence of NADPH oxidase 4 (Homo sapiens) (Q9NPH5 whole entry, looked up): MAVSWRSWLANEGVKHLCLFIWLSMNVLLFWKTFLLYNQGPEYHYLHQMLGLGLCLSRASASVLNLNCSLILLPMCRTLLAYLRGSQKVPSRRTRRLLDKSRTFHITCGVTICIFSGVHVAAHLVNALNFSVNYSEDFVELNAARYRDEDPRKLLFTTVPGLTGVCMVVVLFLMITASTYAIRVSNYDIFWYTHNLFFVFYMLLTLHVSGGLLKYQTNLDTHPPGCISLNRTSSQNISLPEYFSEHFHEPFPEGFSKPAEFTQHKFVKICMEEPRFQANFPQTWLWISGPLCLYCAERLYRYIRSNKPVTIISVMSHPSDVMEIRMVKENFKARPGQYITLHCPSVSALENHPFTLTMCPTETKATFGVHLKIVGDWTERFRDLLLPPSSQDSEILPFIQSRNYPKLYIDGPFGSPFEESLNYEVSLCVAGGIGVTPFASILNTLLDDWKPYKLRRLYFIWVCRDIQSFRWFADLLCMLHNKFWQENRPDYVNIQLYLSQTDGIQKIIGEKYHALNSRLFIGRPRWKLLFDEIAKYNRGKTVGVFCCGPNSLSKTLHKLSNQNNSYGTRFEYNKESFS

[10] = molecular target: NADPH oxidase 5 (Homo sapiens) (UniProt Q96PH1); assay: NOX5-dependent H2O2 signal modulators, primary screen, NOX inhibitor project, cell-based, HEK293-NOX5, Amplex Red fluorescence (AID 1161); conditions: HEK293-NOX5, ionomycin, 45 min, higher = more signal
Sequence of NADPH oxidase 5 (Homo sapiens) (Q96PH1 whole entry, looked up): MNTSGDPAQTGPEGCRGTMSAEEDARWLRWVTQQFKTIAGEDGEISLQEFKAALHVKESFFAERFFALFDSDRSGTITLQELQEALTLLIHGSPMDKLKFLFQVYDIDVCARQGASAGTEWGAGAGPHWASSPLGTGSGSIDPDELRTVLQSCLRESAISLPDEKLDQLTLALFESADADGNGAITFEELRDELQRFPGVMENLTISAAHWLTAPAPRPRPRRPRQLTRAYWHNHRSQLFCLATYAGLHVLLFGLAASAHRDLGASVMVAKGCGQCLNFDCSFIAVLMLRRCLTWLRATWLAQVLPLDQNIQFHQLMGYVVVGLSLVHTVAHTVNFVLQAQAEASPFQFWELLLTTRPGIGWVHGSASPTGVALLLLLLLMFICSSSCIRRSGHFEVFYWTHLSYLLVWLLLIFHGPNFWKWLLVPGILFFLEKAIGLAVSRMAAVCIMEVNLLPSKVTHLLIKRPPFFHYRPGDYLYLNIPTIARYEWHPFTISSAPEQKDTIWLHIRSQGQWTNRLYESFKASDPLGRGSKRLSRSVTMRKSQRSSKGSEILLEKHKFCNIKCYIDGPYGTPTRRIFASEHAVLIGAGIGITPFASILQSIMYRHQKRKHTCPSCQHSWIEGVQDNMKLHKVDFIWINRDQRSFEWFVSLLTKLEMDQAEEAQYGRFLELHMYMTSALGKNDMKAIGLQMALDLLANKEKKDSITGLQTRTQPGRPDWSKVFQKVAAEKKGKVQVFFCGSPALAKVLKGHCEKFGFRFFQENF

Row | SMILES | z-score [1] | composite z-score [2] | z-score [3] | z-score [4] | z-score [5] | z-score [6] | z-score [7] | z-score [8] | z-score [9] | z-score [10]
1 | O=C(CS)NCCCCCNC(=O)[C@@H]1C[C@@H]2C(=O)NCC(=O)N2[C@@H]1c1ccc(O)cc1 | 1.6 (inactive) | -0.101 | 0.802 (inactive) | 0.0605 (inactive) | -0.194 (inactive) | 0.179 (inactive) | -0.259 | 1.18 (inactive) | -0.584 (inactive) | 1.67
2 | O=C1OCC=C[C@H]2OC34C=CCN(Cn5nnc6ccccc65)C(=O)[C@H]3N(CCCCCO)C(=O)[C@@H]4[C@@H]12 (stereo not given in full) | 0.911 (inactive) | -0.418 | 0.896 (inactive) | 0.212 (inactive) | 1.11 (inactive) | 0.383 (inactive) | -0.433 | 1.95 (inactive) | 0.223 (inactive) | 1.32
3 | C=CCC(OC(C)=O)[C@@H]1[C@@H](N(Cc2ccc(-c3cccc(C(F)(F)F)c3)o2)C(=O)c2cccc3ccccc23)c2cc(OCCCO)ccc2N1C(=O)Cc1ccc2ccccc2c1 (stereo not given in full) | -0.599 (inactive) | -0.147 | 0.877 (inactive) | -0.397 (inactive) | 1.31 (inactive) | -0.449 (inactive) | 0.359 | -2.15 (inactive) | -0.933 (inactive) | -1.04
4 | CC(C)OC(=O)C=C1C[C@@H](c2cccc(Cl)c2)O[C@@H](c2cccc(Cl)c2)O1 | -0.411 (inactive) | 0.165 | 0.915 (inactive) | 0.584 (inactive) | -0.159 (inactive) | 0.61 (inactive) | -0.0581 | 0.215 (inactive) | -0.914 (inactive) | -0.0406
5 | COC(=O)c1c(CC[C@@H](CO)NC(=O)NCCc2c[nH]c3ccccc23)oc(C(=O)Cc2ccccc2)c1C(=O)OC | 0.659 (inactive) | -0.423 | 7.43 (inactive) | -0.0918 (inactive) | -0.366 (inactive) | -1.01 (inactive) | 0.814 | -2.09 (inactive) | -1.16 (inactive) | -0.595
6 | NC(=O)[C@@]1(Cc2ccccc2)N=C(c2ccc(OCCCO)cc2)O[C@H]1c1ccccc1 | 1.53 (inactive) | 0.232 | 16.3 (active) | 2.07 (inactive) | 0.59 (inactive) | 0.639 (inactive) | 0.151 | -0.281 (inactive) | 0.211 (inactive) | 0.495
7 | C=CCNC(=O)[C@H]1[C@@H]2C(=O)O[C@@H](c3ccccc3)[C@@H](c3ccccc3)N2[C@@H](c2ccc(O)cc2)[C@]12C(=O)Nc1ccc(C#CCCO)cc12 | 0.605 (inactive) | 0.117 | 5.56 (inactive) | 0.608 (inactive) | -0.763 (inactive) | 0.443 (inactive) | -0.0803 | 0.67 (inactive) | -0.436 (inactive) | 0.603
8 | C=CC[C@]1(C(N)=O)COC(c2ccc(OCCCO)cc2)=N1 | 1.3 (inactive) | 0.269 | 3.06 (inactive) | 0.167 (inactive) | 0.111 (inactive) | 0.322 (inactive) | 0.537 | -2.3 (inactive) | 0.13 (inactive) | -0.131
9 | C[N+](C)(C)CCCC[C@@H]1NC(=O)[C@H]2C[C@@H](C(=O)NCCCCCCNC(=O)CS)[C@@H](c3ccc(O)cc3)N2C1=O | -0.265 (inactive) | -0.299 | 1.24 (inactive) | 0.193 (inactive) | 1.12 (inactive) | 0.0061 (inactive) | -0.409 | 0.518 (inactive) | 0.507 (inactive) | 0.936
10 | C=CCC(OC(C)=O)[C@@H]1[C@@H](N(Cc2ccc(-c3cccc(C(F)(F)F)c3)o2)C(=O)Cc2ccc(OC)cc2)c2cc(OCCCO)ccc2N1C(=O)c1ccc2ccccc2c1 (stereo not given in full) | 0.0395 (inactive) | 0.0191 | 1.35 (inactive) | 1.01 (inactive) | 2.68 (inactive) | 0.898 (inactive) | 0.388 | -2.68 (inactive) | -1.99 (inactive) | -1.9
11 | CCOC(=O)C1=CC[C@@H](c2ccc(C(F)(F)F)cc2)N(S(=O)(=O)c2ccc(C)cc2)[C@H]1c1ccccc1 | -0.734 (inactive) | 0.373 | 1.62 (inactive) | 1.61 (inactive) | 0.84 (inactive) | 0.828 (inactive) | -0.356 | 0.803 (inactive) | -0.658 (inactive) | -0.601
12 | COC(=O)[C@@]1(Cc2ccc(OC)cc2)[C@H]2c3cc(C(=O)N(C)C)n(Cc4ccc(C(F)(F)F)nc4)c3C[C@H]2CN1C(=O)c1ccccc1 | -0.346 (inactive) | 0.301 | 0.622 (inactive) | 0.315 (inactive) | -0.106 (inactive) | 0.471 (inactive) | -0.154 | 0.152 (inactive) | -1.26 (inactive) | -1.13
13 | CCOc1cc(C(O)C2C=CC3C(=O)N(c4ccccc4)C(=O)C3N2Nc2ccc(C(C)C)cc2)ccc1O (stereo not given) | -1.97 (inactive) | 0.469 | 11.5 (active) | 1.8 (inactive) | 1.74 (inactive) | 1.42 (inactive) | -0.729 | -3.06 (inactive) | -4.82 (inactive) | -5.07
14 | CCCC=C(CCC)[C@@H](NC(=O)OCC(C)C)c1ccccc1 | -1.93 (inactive) | 2.47 | -0.725 (inactive) | -0.732 (inactive) | 0.455 (inactive) | -1.61 (inactive) | 1.44 | -4.11 (inactive) | -3.58 (inactive) | -2.7
15 | COc1cc(CO)cc(I)c1O[C@H]1C=C(C(=O)NCCO)C[C@@H](N(C(=O)c2cc3ccccc3oc2=O)C2CCCCCC2)[C@@H]1O | 1.07 (inactive) | -0.0646 | 4.63 (inactive) | -0.78 (inactive) | 1.19 (inactive) | -1.9 (inactive) | 1.95 | 0.202 (inactive) | 0.881 (inactive) | 1.2
16 | O=C1N(CCS(=O)(=O)c2ccccc2)c2ccccc2[C@@H]2OC(c3ccc(OCCCO)cc3)=N[C@]12Cc1ccccc1 | 0.0442 (inactive) | -0.081 | 30.9 (active) | 24.6 (active) | 2.85 (inactive) | 6.38 (inactive) | 2.01 | -2.55 (inactive) | 0.645 (inactive) | -1.18
17 | O=C1NC(=O)C2C1C=CC(C(O)c1ccc(I)cc1)N2Nc1ccc(Cl)cc1Cl (stereo not given) | -0.971 (inactive) | 0.618 | 5.17 (inactive) | 0.872 (inactive) | -1.72 (inactive) | -1.16 (inactive) | 1.22 | -0.204 (inactive) | -4.36 (inactive) | -0.634
18 | CCCCCN1CC=CC23O[C@@H]4C=CCOC(=O)[C@@H]4[C@H]2C(=O)N(C(C)CO)[C@@H]3C1=O (stereo not given in full) | -0.0744 (inactive) | -0.103 | 0.59 (inactive) | 0.531 (inactive) | 0.136 (inactive) | 0.0638 (inactive) | 1.43 | 0.503 (inactive) | 0.306 (inactive) | 0.938
19 | COc1cc2c(cc1O)C(c1cccs1)N(Cc1cccc(OC(F)(F)F)c1)CC2 (stereo not given) | 0.36 (inactive) | -0.0999 | 8.07 (active) | 0.192 (inactive) | 0.112 (inactive) | -0.751 (inactive) | 1.09 | -4.69 (inactive) | -2.74 (inactive) | -4.1
20 | O=C(O)[C@H]1C[C@H]2C(=O)N3CCC[C@H]3C(=O)N2[C@H]1c1ccc(O)cc1 | 0.852 (inactive) | -0.121 | 1.9 (inactive) | 0.0196 (inactive) | -6.59 (inactive) | 0.104 (inactive) | -0.275 | 0.583 (inactive) | 0.16 (inactive) | 0.932
21 | CCCC(=O)N(CCc1c[nH]c2ccccc12)[C@@H]1CC(C(=O)NCCO)=C[C@H](Oc2c(I)cc(CO)cc2OC)[C@H]1O | 1.57 (inactive) | -0.275 | 13.2 (active) | 1.47 (inactive) | 2.04 (inactive) | 0.501 (inactive) | 0.968 | -0.674 (inactive) | 1.07 (inactive) | 1.16
22 | Cc1c(NC(=O)/C(C#N)=C/c2cccc([N+](=O)[O-])c2)c(=O)n(-c2ccccc2)n1C | 0.969 (inactive) | -0.173 | 0.468 (inactive) | -0.376 (inactive) | -0.451 (inactive) | -0.481 (inactive) | 2.39 | -1.36 (inactive) | -0.497 (inactive) | 0.864
23 | O=C1OCCC/C=C\[C@H]2OC34C=CCN(c5ccc6ccccc6c5)C(=O)[C@H]3N(CCCCCO)C(=O)[C@@H]4C12 (stereo not given in full) | -0.829 (inactive) | -0.147 | 0.29 (inactive) | -0.0458 (inactive) | -0.455 (inactive) | -0.181 (inactive) | -0.839 | 0.814 (inactive) | -0.15 (inactive) | 1.58
24 | COC(=O)[C@]1(CCC(=O)OC(C)(C)C)N=C(c2ccc(OCCCO)cc2)O[C@@H]1c1ccccc1 | 0.687 (inactive) | 0.765 | 27.7 (active) | 27.2 (active) | 0.0027 (inactive) | 5.02 (inactive) | -0.406 | -1.93 (inactive) | 0.178 (inactive) | -1.16
25 | CN(C)CCCCCCNC(=O)[C@@H]1C[C@@H]2C(=O)N[C@@H](CCCC[N+](C)(C)C)C(=O)N2[C@@H]1c1ccc(O)cc1 | -0.3 (inactive) | -0.612 | 1.59 (inactive) | -0.375 (inactive) | -0.604 (inactive) | 0.0077 (inactive) | -0.607 | -1.47 (inactive) | -0.773 (inactive) | -1.4
26 | C=CC[C@]12N=C(c3ccc(OCCCO)cc3)O[C@H]1c1ccccc1N(CCS(=O)(=O)c1ccccc1)C2=O | -0.913 (inactive) | 0.204 | 31.2 (active) | 28 (active) | 2.35 (inactive) | 7.99 (inactive) | 0.852 | -2.24 (inactive) | 0.939 (inactive) | -2.12
